Data taken from the supplement of paper PMC13380429.
Values without a mark were called inactive.

Tested on: Vero E6 infected with SARS-CoV-2
Assay: inhibition of SARS-CoV-2 cytopathic effect; higher = more antiviral protection, active = above 15
Conditions: 48 h

SMILES | inhibition of SARS-CoV-2 cytopathic effect (1 nM) | inhibition of SARS-CoV-2 cytopathic effect (8.33 nM) | inhibition of SARS-CoV-2 cytopathic effect (100 nM) | inhibition of SARS-CoV-2 cytopathic effect (833.33 nM) | inhibition of SARS-CoV-2 cytopathic effect (10000 nM)
CC(/C=C/C(=O)NO)=C\[C@@H](C)C(=O)c1ccc(N(C)C)cc1 [trichostatin-a] | -3.04% | -7.12% | -16% | -31% | -31.1%
C[C@H](N)C(=O)N[C@@]1(C(=O)O)C[C@@H](Sc2nnc[nH]2)[C@H]2[C@H](C(=O)O)[C@H]21 | -2.66% | -4.35% | -3.65% | -1.13% | 0.56%
O=C(O)CCc1c[nH]c2ccccc12 | 0.05% | -0.38% | -1.18% | -0.72% | -0.06%
CCCN(CCC)C(=O)C(CCC(=O)O)NC(=O)c1ccccc1 (stereo not given) [proglumide] | 2.27% | -2.46% | -0.81% | 2.34% | -1.09%
CC(=O)NC[C@H]1CN(c2ccc(N3CCOCC3)c(F)c2)C(=O)O1 [linezolid] | -5.81% | 4.06% | 2.87% | -0.71% | 3.13%
Cc1sc(N)c(C(=O)c2cccc(C(F)(F)F)c2)c1C | 1.09% | -1.79% | -3.31% | -3.27% | -2.62%
CN[C@@H](C)C(=O)N[C@H](C(=O)N1CCC[C@H]1C(=O)Nc1sc(-c2ncco2)nc1-c1ccccc1)C1CCCCC1 | -0.55% | -0.2% | -0.7% | 0.89% | 0.18%
CN1CCC[C@@H]1Cc1c[nH]c2ccc(CCS(=O)(=O)c3ccccc3)cc12 [eletriptan] | -0.44% | 1.24% | 2.14% | -1.16% | -2.89%
CN(NC(=O)CC(=O)NN(C)C(=S)c1ccccc1)C(=S)c1ccccc1 [elesclomol] | 1.66% | 2.35% | 18% (active) | 19.7% (active) | 36.4% (active)
CCOc1nc2cccc(C(=O)O)c2n1Cc1ccc(-c2ccccc2-c2noc(=O)[nH]2)cc1 [azilsartan] | 0.19% | 1.58% | 2.59% | 2.65% | 0.22%
O=c1oc2ccccc2c(O)c1Cc1c(O)c2ccccc2oc1=O [dicoumarol] | 0.87% | 0.88% | -0.82% | 1.35% | 3.32%
CCOC(=O)[C@H](CCc1ccccc1)N[C@@H](C)C(=O)N1C(=O)N(C)C[C@H]1C(=O)O [imidapril] | -1.07% | 0.74% | 0.36% | -0.5% | -1.28%
CO[C@H]1C[C@@H]2CC[C@@H](C)[C@@](O)(O2)C(=O)C(=O)N2CCCC[C@H]2C(=O)O[C@H]([C@H](C)C[C@@H]2CC[C@@H](O)[C@H](OC)C2)CC(=O)[C@H](C)/C=C(\C)[C@@H](O)[C@@H](OC)C(=O)[C@H](C)C[C@H](C)/C=C/C=C/C=C/1C [sirolimus] | -1.48% | -3.33% | -1.82% | -0.23% | -0.88%
CCO[C@@H](Cc1ccc(OCCn2c(C)ccc2-c2ccc(SC)cc2)cc1)C(=O)O [saroglitazar] | 1% | -0.85% | -1.26% | 0.64% | 1.31%
COc1ccc2c(C(=S)N(C)CC(=O)O)cccc2c1C(F)(F)F [tolrestat] | 0.38% | -0.6% | -3.79% | -3.61% | -5.09%
CCN(CC)CCCCC1CCN(CC(=O)N2c3ccccc3C(=O)Nc3cccnc32)CC1 | -0.6% | 0.18% | -0.52% | -1.51% | -4.44%
O=C(Nc1cc(C(F)(F)F)cc(C(F)(F)F)c1)c1cnc(Cl)nc1C(F)(F)F | 0.53% | -0.29% | 0.4% | -4.18% | -13.9%
O=C(O)c1cc(=O)c2ccccc2o1 [chromocarb] | -1.09% | -0.13% | -0.55% | 3.21% | -0.51%
C=C1C(=O)[C@]23[C@H](O)[C@H]1CC[C@H]2[C@@]12CO[C@]3(O)[C@@H](O)[C@@H]1C(C)(C)CC[C@@H]2O [Oridonin (Isodonol)] | -0.74% | 1.14% | 0.8% | 3.78% | 43.5% (active)

SMILES | inhibition of SARS-CoV-2 cytopathic effect (1 nM) | inhibition of SARS-CoV-2 cytopathic effect (8.33 nM) | inhibition of SARS-CoV-2 cytopathic effect (100 nM) | inhibition of SARS-CoV-2 cytopathic effect (833.33 nM) | inhibition of SARS-CoV-2 cytopathic effect (10000 nM)
CSc1ccc2c(c1)N(CCC1CCCCN1C)c1ccccc1S2 (stereo not given) [thioridazine] | 1.41% | 3.38% | -2.55% | 1.05% | 41.9% (active)
CC(=O)CC/C=C(\C)CC/C=C(\C)CC/C=C(\C)CCC=C(C)C [teprenone] | -0.07% | 1.34% | -1.34% | 1.98% | 0.16%
CCCNCCc1ccc(NS(=O)(=O)c2ccc(OC(F)(F)F)cc2)cc1 | 2.87% | 3.37% | -0.23% | 1.93% | -4.37%
Cc1cc(O)c2c(c1)C(=O)c1cccc(O)c1C2=O [chrysophanic-acid] | -0.27% | 0.87% | 0.28% | -0.5% | 5.09%
CC(=C(CCOC(=O)C(C)C)SSC(CCOC(=O)C(C)C)=C(C)N(C=O)Cc1cnc(C)nc1N)N(C=O)Cc1cnc(C)nc1N (stereo in doubt) [sulbutiamine] | 2% | 2.05% | 3.99% | -4.07% | -4.54%
Nc1cc(C(Cl)=C(Cl)Cl)c(S(N)(=O)=O)cc1S(N)(=O)=O [clorsulon] | -0.52% | 2.04% | 2.84% | -0.01% | -2.69%
FC(F)(F)C(F)(F)C(F)(F)C(F)(F)C(F)(F)C(F)(F)C(F)(F)C(F)(F)Br [perflubron] | -0.32% | 1.61% | 1.51% | -1.6% | 0.45%
CCCC(=O)O [sodium-butyrate] | -1.28% | -0.1% | 1.57% | -0.53% | 0.24%
Cc1ccccc1OCC(O)CO (stereo not given) [mephenesin] | -1% | 0.27% | 0.3% | -0.01% | 1.77%
CC(C)CC(NC(=O)OCC1c2ccccc2-c2ccccc21)C(=O)O (stereo in doubt) | 1.66% | 2.4% | 2.95% | 3.51% | 0.68%
Cn1c(N2CCCCS2(=O)=O)nc(C(=O)NCc2ccc(F)cc2)c(O)c1=O | -0.4% | -1.76% | -4.2% | -0.06% | -1.72%
CCCCCCCCCCCCCCCC(=O)C(F)(F)F | -1.4% | 0.3% | -10.8% | -13.2% | -0.25%
O=c1oc2c(O)c(O)cc3c(=O)oc4c(O)c(O)cc1c4c23 [ellagic-acid] | 0.02% | 0.42% | 4.12% | 1.76% | -1.74%
N#Cc1ccc2[nH]cc(CCCCN3CCN(c4ccc5oc(C(N)=O)cc5c4)CC3)c2c1 [vilazodone] | 0.76% | 1.07% | 0.51% | 1.56% | -3.06%
C[C@]12CC/C(=N\OCCN)C[C@@H]1C(=O)C[C@@H]1[C@@H]2CC[C@]2(C)C(=O)CC[C@@H]12 [istaroxime] | 2.17% | -1.67% | 1.45% | 3.86% | 6.93%
COc1ccc2c(c1)c(CC(=O)O)c(C)n2C(=O)c1ccc(Cl)cc1 [indomethacin] | -1.21% | 0.75% | -0.25% | 0.83% | 0.17%
COc1cccc(C(=O)CCN[C@@H](C)[C@H](O)c2ccccc2)c1 [oxyfedrine] | 0.05% | 1.34% | -0.45% | 0.14% | 1.77%
CC1(C)S[C@@H]2[C@H](NC(=O)[C@H](NC(=O)N3CCNC3=O)c3ccccc3)C(=O)N2[C@H]1C(=O)O [azlocillin] | -1.64% | -1.64% | 1.05% | -1.76% | -1.54%
O=C(O)C(Cc1ccccc1[N+](=O)[O-])=NNc1nc(-c2ccc(Cl)c(Cl)c2)cs1 | 4.49% | -0.65% | -1.01% | 3.78% | 0.02%
